Source: PubChem BioAssay
A selection: hits, their analogues and other compounds. The true share with any hit is near 3%.
VDR inhibitor = inhibitors of human vitamin D receptor | P11473 | VDR-SRC2-3 peptide fluorescence polarization, 2 h | AID 504847 | Potency, µM, most hits filed as inhibitors | 400,000 compounds, 0.93% hits
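Compounds are added to VDR with labelled SRC2-3 coactivator peptide and held 2 h at room temperature. Inhibition of the VDR–peptide interaction is then read as a change in fluorescence polarization.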
KAT2A inh = inhibitors of human GCN5L2 histone acetyltransferase; GCN5L2 HAT assay, ThioGlo1 CoA-SH fluorescence; Potency, µM (series often up to 58.9 µM), most hits filed as inhibitors; 390,000 compounds, 0.21% hits
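Preincubate 20nM GCN5L2 with compound 15 min, RT → add 50uM ThioGlo1 + 75uM H3(1-25) + 70uM acetyl-CoA → read fluorescence 0 and 20 min. Primary qHTS; fluorescent artifacts likely.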
12-LOX inh = ALOX12 (human) lipoxygenase inhibition; P18054; purified 12hLO, xylenol orange hydroperoxide absorbance; Potency, µM (top dose mostly 108 µM), most hits filed as inhibitors; 580,000 compounds, 1.1% hits; AID 1671190
Target sequence (P18054 whole entry, looked up): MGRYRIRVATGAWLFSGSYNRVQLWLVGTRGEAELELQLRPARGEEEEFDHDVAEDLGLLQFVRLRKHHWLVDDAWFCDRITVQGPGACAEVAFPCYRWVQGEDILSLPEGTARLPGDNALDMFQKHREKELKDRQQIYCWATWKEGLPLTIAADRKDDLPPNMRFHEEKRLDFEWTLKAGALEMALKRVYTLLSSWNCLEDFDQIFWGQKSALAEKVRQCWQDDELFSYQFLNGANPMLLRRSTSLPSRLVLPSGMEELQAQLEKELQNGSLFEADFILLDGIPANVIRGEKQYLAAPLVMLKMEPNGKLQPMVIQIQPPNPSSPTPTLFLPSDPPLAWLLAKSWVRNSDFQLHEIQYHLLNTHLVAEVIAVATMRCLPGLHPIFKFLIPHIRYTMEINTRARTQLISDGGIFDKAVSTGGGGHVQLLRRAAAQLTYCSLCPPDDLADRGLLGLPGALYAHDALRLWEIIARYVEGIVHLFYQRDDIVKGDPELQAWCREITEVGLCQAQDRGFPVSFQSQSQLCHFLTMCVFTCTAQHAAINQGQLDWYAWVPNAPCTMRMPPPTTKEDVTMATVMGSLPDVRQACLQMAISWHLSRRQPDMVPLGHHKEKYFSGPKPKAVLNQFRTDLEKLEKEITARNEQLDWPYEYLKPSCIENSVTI
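Purified human 12hLO at 150 nM in 25 mM Hepes, 0.01% Triton X-100, pH 7.0, preincubated 15 min at room temperature with compound. Reaction started with 40 uM arachidonic acid, 30 min at room temperature. Hydroperoxide measured by Fe-xylenol orange, 573/405 nm absorbance ratio.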
PLK1 PBD block = PLK1 (human) polo-box domain binding inhibition | 360,000 compounds, 2.8% hits | Potency, µM, actives largely listed as inhibitors | Plk1 PBD binding of FITC phosphopeptide, fluorescence polarization; further: series mostly up to about 57 µM; nearly all actives have a fitted effect of over 65% in size
Of the large screens only hits and unclear results are named; the others gave an inactive call; ! = repeats disagree. The call rests on the fitted dose curve; in most records, active means well fitted curve in the direction sought with a large enough effect; inconclusive means small, poorly fitted or top-dose-only effect, or another doubt; inactive means no such curve, though single readings can be large; an effect the other way counts as inactive or inconclusive.

COc1ccc(CCN(C)C(=O)C2CCCN(C3CCN(Cc4ccccc4)CC3)C2)cc1OC (stereo unspecified)	12-LOX inh 0.32µM!
Cc1ccc(-n2c(C)cc(/C=C3\NC(=O)NC3=O)c2C)c(C)c1	VDR inhibitor inconclusive, PLK1 PBD block 21µM
Cc1ccc(-c2nn3c(N4CCCCC4)cc(C)nc3c2C)cc1	none (no result: VDR inhibitor, KAT2A inh, PLK1 PBD block)
Cc1cc(F)ccc1NC(=O)CCc1c(C)nn(-c2ccc(N3CCCCC3)nn2)c1C	PLK1 PBD block 21µM
Cc1ccccc1Cc1nc(-c2nnn3c2COC(c2ccc(Cl)cc2)C3)no1 (stereo unspecified)	none (no result: VDR inhibitor, KAT2A inh, PLK1 PBD block)
Cc1cc(C)n2c(SCC(=O)Nc3ccc(F)cc3)nnc2n1	VDR inhibitor inconclusive, PLK1 PBD block 21µM
CCOC(=O)C1=C(CN2CCCCC2)NC(=O)NC1c1ccc(C)cc1 (stereo unspecified)	12-LOX inh inconclusive (no result: PLK1 PBD block)
COc1ccccc1CCNC(=O)C(=O)c1cn(CC(=O)N2CCOCC2)c2ccccc12	VDR inhibitor inconclusive, PLK1 PBD block 24µM
CC(C)(C)c1ccc(NC(=S)NCc2cccs2)cc1	12-LOX inh 32µM
CC(C)(C)C1CCc2c(sc(N)c2C(N)=O)C1 (stereo unspecified)	VDR inhibitor 79µM, PLK1 PBD block inconclusive (no result: 12-LOX inh)
CC(C)C(=O)c1cn(CC(=O)NCc2ccc3c(c2)OCO3)c2ccccc12	PLK1 PBD block 24µM
O=C(Nc1cccc(F)c1)C1CCN(C(=O)c2ncn3c2COC(c2ccc(F)cc2)C3)CC1 (stereo unspecified)	none (no result: VDR inhibitor, KAT2A inh, PLK1 PBD block)
CCC(c1nnnn1C1CCCC1)N(Cc1cccs1)Cc1cc2cc(C)ccc2[nH]c1=O (stereo unspecified)	12-LOX inh inconclusive
CCCCCCCC(=O)Oc1ccc(C(=O)O)cc1	none (no result: VDR inhibitor, KAT2A inh, PLK1 PBD block)
COc1cccc(CNc2nc3cc(-c4ccccc4C)sc3c(=O)n2C)c1	none (no result: VDR inhibitor, KAT2A inh)
c1ccc(-n2cc(CN3CCCCC3c3ccccn3)nn2)cc1 (stereo unspecified)	12-LOX inh 20µM (no result: VDR inhibitor, KAT2A inh, PLK1 PBD block)
NC(=O)NOCc1ccc(Cl)cc1Cl	PLK1 PBD block 27µM
O=C1CC2(CCCCC2)CC(=O)O1	none (no result: VDR inhibitor, KAT2A inh, PLK1 PBD block)
COc1ccc(NC(=S)Nn2cnnc2)cc1OC	12-LOX inh inconclusive, PLK1 PBD block 15µM
CCOc1cc(CN(CC(=O)NC2CCCCC2)C2CC2)ccc1OC(F)F	none (no result: VDR inhibitor, KAT2A inh, PLK1 PBD block)
Cc1ccc(S(=O)(=O)/N=C2\C=C(NS(=O)(=O)c3ccccc3)C(=O)c3ccccc32)c(C)c1	12-LOX inh inconclusive, PLK1 PBD block 19µM (no result: KAT2A inh)
CC1=C(SCc2ccccc2)C(=O)c2ccccc2C1=O	VDR inhibitor 14µM, 12-LOX inh 13µM, PLK1 PBD block 4.7µM (no result: KAT2A inh)
C[C@H](NC(=O)C1CC(=O)N(c2ccc3c(c2)OCO3)C1)C(=O)NC1CCCC1 (stereo partly specified)	VDR inhibitor inconclusive, PLK1 PBD block 27µM
Cc1cccc(N2CC(C(=O)Nc3nnc(SCCN4CCOCC4)s3)CC2=O)c1 (stereo unspecified)	none
CC(=O)C(=Nc1ccccc1Cl)NNc1ccc(Cl)cc1	VDR inhibitor 45µM, 12-LOX inh inconclusive
Cc1[nH][nH]c(=O)c1C(c1ccc(-c2ccc(C(=O)O)cc2)o1)c1c(C)[nH][nH]c1=O	VDR inhibitor inconclusive, KAT2A inh inconclusive, PLK1 PBD block 24µM
O=C(Nc1cccc(-c2nc3ncccc3o2)c1)c1ccc2c(c1)OCO2	VDR inhibitor inconclusive, PLK1 PBD block 27µM (no result: KAT2A inh)
Fc1ccc(-c2ccnc(=S)[nH]2)cc1	VDR inhibitor inconclusive, KAT2A inh inconclusive, 12-LOX inh inconclusive, PLK1 PBD block 9.5µM
CCN1C(=O)/C(=C\c2ccc(-c3cccc(C(=O)OC)c3)o2)SC1=Nc1ccc(C(=O)O)cc1	12-LOX inh 50µM (no result: VDR inhibitor, PLK1 PBD block)
Cc1ccccc1NC(=O)CSc1nnc(C(C)N2C(=O)COc3ccccc32)n1C (stereo unspecified)	none (no result: VDR inhibitor, KAT2A inh, PLK1 PBD block)
O=C(CSc1nc2ccccc2s1)NCc1ccc2c(c1)OCO2	PLK1 PBD block inconclusive
OCC1CCCCC1CN1CCNCC1 (stereo unspecified)	none (no result: VDR inhibitor, KAT2A inh, PLK1 PBD block)
CCN(Cc1ccc(Cl)s1)C(=O)c1cnccn1	none (no result: VDR inhibitor, KAT2A inh, PLK1 PBD block)
Cc1ccc(S(=O)(=O)n2cnc3cc([N+](=O)[O-])ccc32)cc1C	KAT2A inh inconclusive
O=C(O)C1Nc2c(C(F)(F)F)ccc(Cl)c2C2C=CCC12 (stereo unspecified)	VDR inhibitor inconclusive, 12-LOX inh inconclusive, PLK1 PBD block 27µM
Cc1cccc(CNc2ncnc3ccc(-c4ccoc4)cc23)c1	VDR inhibitor 20µM!, KAT2A inh inconclusive, 12-LOX inh inconclusive (no result: PLK1 PBD block)
